C diff HTS – C. difficile growth inhibitors, primary screen, HTS; Clostridium difficile clinical isolate growth, OD600, 24 h; active compounds read low; 86,000 tested, 0.25% active; growth activity, negative = inhibition, % at 16 µg/mL (by protocol);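 active = mean growth activity at or below -80% and every replicate also at or below -80%; inconclusive = mean at or below -80% but some replicate above -80%; inactive = mean growth activity above -80%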
T cruzi growth-1 – T. cruzi intracellular proliferation inhibitors, primary screen, cell-based, beta-gal Tulahuen parasites, NIH3T3 host, luminescence; inhibition, % at 8.34 µM; T. cruzi beta-gal in NIH3T3, GalScreen luminescence, 90 h; AID 624255, 2012; 77,000 tested, 5.9% active;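 active = mean inhibition above about 93%, with at least 55% of replicates each passing it, limit read from the data, passing the limit was not always enough; inconclusive = only one of those two conditions holds; inactive = neither condition holds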
Pf Dd2 growth – P. falciparum Dd2 growth inhibitors, primary screen, SYBR Green fluorescence, single dose replicates. 72 h; active compounds read low. activity change, % at 10 µM. 94,000 tested, 2.3% active; in the data active = activity change below about -80%; inconclusive = no clear call, values can overlap the other calls
T cruzi growth-2 – T. cruzi intracellular proliferation inhibitors, confirmation, cell-based, NIH3T3 host, beta-gal parasite, luminescence, cherry-pick; shares compounds with T cruzi growth-1; T. cruzi beta-gal in NIH3T3, GalScreen luminescence, 90 h; inhibition, % at 8.35 µM; 5,600 tested, 72% active; AID 651739, 2012;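 active = mean replicate inhibition above about 95% and at least 55% of replicates individually reaching it, limit read from the data; inconclusive = only one of the two criteria is met; inactive = neither criterion is met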
T cruzi growth-3 – inhibitors of intracellular T. cruzi replication, confirmation, NIH3T3 host cells, beta-gal parasites, cherry-pick, set 2; shares compounds with T cruzi growth-1; T. cruzi beta-gal in NIH3T3, GalScreen luminescence, 90 h; inhibition, % at 2.09 µM; 5,600 tested, 21% active;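 active = mean inhibition above about 95%, with at least 55% of replicates also reaching it, limit read from the data; inconclusive = meets just one of the two conditions; inactive = meets neither condition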
3T3 cytotox – cytotoxicity in mouse NIH/3T3 fibroblasts, confirmation, cytotoxicity control for T. cruzi proliferation inhibitor project, cell-based, cherry-pick, single point; cytotoxicity (signal decrease), % at 8.35 µM; NIH/3T3 viability, CellTiter-Glo ATP luminescence, 90 h; AID 651742, 2012; shares compounds with T cruzi growth-1; 5,600 tested, 14% active;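 active = mean signal decrease across replicates above about 35% based on untreated-well scatter, with enough replicates individually passing, limit read from the data; inconclusive = no rule stated though some were filed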
3T3 cytotox 2 – NIH/3T3 fibroblast cytotoxicity, confirmation, cytotoxicity control, cell-based, cherry-pick, single point, set 2; shares compounds with T cruzi growth-1; NIH/3T3 viability, CellTiter-Glo ATP luminescence, 90 h; inhibition, % at 24.9 µM; 5,600 tested, 56% active;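 active = mean loss of cell viability signal at or above a set limit, and enough replicates individually reaching it; inconclusive = meets only the mean limit or only the replicate share; inactive = meets neither condition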
Numbers stand for hits. Compounds with a hit are over-represented: about 6.7% of the library has one in this group of screens.

Screening O=C(C[C@@H]1CC[C@H]2[C@@H](COC[C@@H](O)CN2Cc2cc(F)ccc2F)O1)N[C@H]1CCN(Cc2ccccc2)C1 returned C diff HTS inactive, T cruzi growth-1 inactive and Pf Dd2 growth inactive.
Screening C[C@@H]1CCCCO[C@H](CN(C)C(=O)Nc2ccc(F)cc2)[C@@H](C)CN([C@H](C)CO)C(=O)c2cc(NC(=O)Cc3ccccc3)ccc2O1 returned C diff HTS inactive, T cruzi growth-1 inactive and Pf Dd2 growth inactive.
For C[C@@H]1CN([C@H](C)CO)C(=O)c2cc(NS(=O)(=O)c3cn(C)cn3)ccc2O[C@@H](C)CCCCO[C@@H]1CN(C)S(=O)(=O)c1ccc(F)cc1 the results were C diff HTS inactive, T cruzi growth-1 inactive and Pf Dd2 growth inactive.
`C[C@@H]1CN([C@H](C)CO)S(=O)(=O)c2ccc(-c3ccc(F)cc3)cc2O[C@H]1CN(C)C(=O)Nc1ccccc1F` gave C diff HTS inactive, T cruzi growth-1 inactive and Pf Dd2 growth inactive.
Screening CC(C)C#Cc1ccc2c(c1)O[C@@H](CN(C)C(=O)Nc1ccccc1)[C@H](C)CN([C@@H](C)CO)S2(=O)=O returned C diff HTS inactive and Pf Dd2 growth inactive.
Screening C[C@@H]1CN([C@H](C)CO)C(=O)c2cccc(NC(=O)c3ccncc3)c2O[C@H]1CN(C)S(C)(=O)=O returned C diff HTS inactive, T cruzi growth-1 inactive and Pf Dd2 growth inactive.
COc1cccc(C#Cc2cnc3c(c2)C(=O)N([C@@H](C)CO)C[C@@H](C)[C@H](CN(C)C(=O)C2CCCCC2)O3)c1 was read as C diff HTS inactive, T cruzi growth-1 85, Pf Dd2 growth inactive, T cruzi growth-2 100, T cruzi growth-3 inactive, 3T3 cytotox inactive and 3T3 cytotox 2 101.
`C[C@H](CO)N1C[C@H](C)[C@H](CN(C)CC2CCCC2)OCc2cnnn2CCCC1=O` gave C diff HTS inactive, T cruzi growth-1 inactive and Pf Dd2 growth inactive.
`O=C(c1ccc(F)cc1)N1C[C@@H]2N[C@H](C1)C2c1ccc(-c2ccccc2F)cc1` (some centres not stated) gave C diff HTS inactive and Pf Dd2 growth inactive.
For CCCC#Cc1ccc([C@H]2[C@H](CO)N3CCCCN(Cc4cccnc4)C[C@@H]23)cc1 the results were C diff HTS inactive, T cruzi growth-1 115, Pf Dd2 growth inactive, T cruzi growth-2 108, T cruzi growth-3 inactive, 3T3 cytotox inactive and 3T3 cytotox 2 90.
CN1C(=O)c2cc(NC(=O)c3ccc(F)cc3)ccc2OC[C@H]2O[C@@H](CC(=O)N3CCOCC3)CC[C@@H]21 was read as C diff HTS inactive, T cruzi growth-1 inactive and Pf Dd2 growth inactive.
For C[C@@H]1CN([C@@H](C)CO)C(=O)c2cc(NC(=O)Nc3cccc4ccccc34)ccc2O[C@@H]1CN(C)Cc1ccc(Oc2ccccc2)cc1 the results were C diff HTS inactive, T cruzi growth-1 124, Pf Dd2 growth inactive, T cruzi growth-2 99, T cruzi growth-3 105, 3T3 cytotox inactive and 3T3 cytotox 2 27.
`N#C[C@H]1[C@H](c2ccccc2)[C@@H](CO)N1S(=O)(=O)c1cccc(F)c1` gave C diff HTS inactive, T cruzi growth-1 inactive and Pf Dd2 growth inactive.
Screening C[C@H](CO)N1C[C@H](C)[C@@H](CN(C)Cc2ccc(C(F)(F)F)cc2)OCCCC[C@H](C)Oc2ccc(NS(=O)(=O)c3cccs3)cc2C1=O returned C diff HTS inactive, T cruzi growth-1 inconclusive, Pf Dd2 growth inactive, T cruzi growth-2 99, T cruzi growth-3 105, 3T3 cytotox 44 and 3T3 cytotox 2 106.
For C[C@@H]1CN([C@H](C)CO)C(=O)c2cc(NC(=O)Nc3cccc4ccccc34)ccc2O[C@@H](C)CCCCO[C@H]1CN(C)S(=O)(=O)c1ccc(Cl)cc1 the results were C diff HTS inactive, T cruzi growth-1 inactive and Pf Dd2 growth inconclusive.
For C[C@@H]1CN([C@@H](C)CO)S(=O)(=O)c2ccc(C#CC3CCCC3)cc2O[C@@H]1CN(C)Cc1cncnc1 the results were C diff HTS inactive and Pf Dd2 growth inactive.
C[C@H](CO)N1C[C@H](C)[C@H](CN(C)C(=O)Nc2ccc(F)cc2)Oc2ncc(C#Cc3cccc(F)c3)cc2C1=O was read as C diff HTS inactive, T cruzi growth-1 inconclusive, Pf Dd2 growth inactive, T cruzi growth-2 inactive, T cruzi growth-3 inactive, 3T3 cytotox 75 and 3T3 cytotox 2 105.
`C[C@@H]1CN([C@@H](C)CO)S(=O)(=O)c2ccc(C#Cc3ccc(F)cc3)cc2O[C@@H]1CN(C)S(C)(=O)=O` gave C diff HTS inactive, T cruzi growth-1 inconclusive, Pf Dd2 growth inactive, T cruzi growth-2 inactive, T cruzi growth-3 inactive, 3T3 cytotox 36 and 3T3 cytotox 2 74.
COc1ccc2c3c(n(C)c2c1)[C@@H](CO)N(C(=O)CN1CCOCC1)CC31CCN(C(=O)CC2CC2)CC1 was read as C diff HTS inactive and Pf Dd2 growth inactive.
For COCC(=O)N(C)C[C@@H]1[C@H](c2ccc(-c3cccnc3)cc2)[C@@H](CO)N1C(C)=O the results were C diff HTS inactive, T cruzi growth-1 100, Pf Dd2 growth inactive, T cruzi growth-2 inactive, T cruzi growth-3 inactive, 3T3 cytotox inactive and 3T3 cytotox 2 inactive.
For CCC(=O)N(C)C[C@H]1Oc2cc(C#CC3CCCCC3)ccc2S(=O)(=O)N([C@H](C)CO)C[C@H]1C the results were C diff HTS inactive, T cruzi growth-1 inactive and Pf Dd2 growth inactive.
`N#C[C@@H]1[C@H](c2ccc(C3=CCCCC3)cc2)[C@H](CO)N1C(=O)c1cccc(F)c1` gave C diff HTS inactive, T cruzi growth-1 inconclusive, Pf Dd2 growth inactive, T cruzi growth-2 107, T cruzi growth-3 inactive, 3T3 cytotox inactive and 3T3 cytotox 2 24.
O=C(C1CC1)N1CC(=O)N2[C@H](CO)[C@@H](c3ccc(C#Cc4cccc(F)c4)cc3)[C@@H]2C1 was read as C diff HTS inactive and Pf Dd2 growth inactive.

Screening data: PubChem, Broad Institute
